# Test results: PubChem BioAssay (EPA / NIEHS)
# Values joined by “and” are separate entries in the source; they are usually repeats but may differ in a detail not shown here. Equal values may be shown once. Records with an inconclusive call do not appear. A structure can be active in one record and inactive in another. Active and inactive are the calls of the source. Rule for the calls: active = hit-call score of the fitted dose curve at least 0.9, where 1 is the maximum; inconclusive = response in the unintended direction; inactive = score below 0.9.
# Experiments:
# [1] = TOX21_p53_BLA_p3_viability: Viability Assessment in the Tox21 HCT-116 p53 Agonism Beta-lactamase Assay, Phase 3 (AID 2283593);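 note: cells exposed to compound for 16 h before reading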
# Method in brief: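 HCT116 cells, 4000/well, dosed 5 h after plating by pin transfer (217-fold dilution from DMSO stock) and incubated 16 h at 37C, 5% CO2. Viability read as ATP luminescence with CellTiter-Glo after 30 min at room temperature.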
# [2] = target: Cellular tumor antigen p53 (Homo sapiens) (UniProt P04637); experiment: TOX21_p53_BLA_p3_ratio: Tox21 HCT-116 p53 Agonism Beta-lactamase Assay, Ratio, Phase 3 (AID 2283596)
# Method in brief: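 Cells were seeded at 4000/well, rested 5 h at 37C, then dosed with DMSO compound solutions (217-fold dilution) for 16 h. CCF4-AM substrate was loaded for 2 h at room temperature, and the 460/530 nm emission ratio was fitted for gain of signal versus DMSO.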
# [3] = TOX21_p53_BLA_p4_viability: Viability Assessment in the Tox21 HCT-116 p53 Agonism Beta-lactamase Assay, Phase 4 (AID 2283597);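 note: hits lower the luminescence signal meaning cytotoxicity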
# Method in brief: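 In this multiplexed secondary endpoint, HCT116 cells (4000 per well, compound at 5 h, 16 h treatment) received CellTiter-Glo after the beta-lactamase read. Luminescence after 30 min RT reflects ATP, and falling signal marks cytotoxicity.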
# [4] = target: Cellular tumor antigen p53 (Homo sapiens) (UniProt P04637); experiment: TOX21_p53_BLA_p5_ratio: Tox21 HCT-116 p53 Agonism Beta-lactamase Assay, Ratio, Phase 5 (AID 2283599)
# Method in brief: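 HCT-116 p53-bla cells (4000/well) plated 5 h, dosed with compound (217-fold DMSO dilution) for 16 h at 37 C; CCF4-AM substrate 2 h at room temperature. Activity is the 460/530 nm emission ratio (405 nm excitation), fitted in gain-of-signal direction versus DMSO.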
# [5] = TOX21_p53_BLA_p5_viability: Viability Assessment in the Tox21 HCT-116 p53 Agonism Beta-lactamase Assay, Phase 5 (AID 2283600)
# Method in brief: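 Here cell health was gauged by ATP levels in wells holding 4000 cells, each treated 16 h with DMSO-delivered compounds at 217-fold dilution; reduced luminescence marked toxicity.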
# [6] = target: Cellular tumor antigen p53 (Homo sapiens) (UniProt P04637); experiment: TOX21_p53_BLA_p4_ratio: Tox21 HCT-116 p53 Agonism Beta-lactamase Assay, Ratio, Phase 4 (AID 2283601)
# Method in brief: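 HCT-116 p53 beta-lactamase reporter cells (4000/well) preincubated 5 h, then compound (217-fold dilution of DMSO stock) for 16 h at 37C. CCF4-AM substrate added 2 h at room temperature; 460/530 nm emission ratio fitted upward versus DMSO.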
# [7] = Tanguay_ZF_120hpf_MORT_legacy: (Legacy) Oregon State University Tanguay Lab 120 Hour Post-fertilization zebrafish Assay for Mortality (AID 2283633);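 for AC50: fitted as increase in binary mortality versus DMSO negative control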
# Method in brief: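 Single dechorionated Tropical 5D embryos were held with test chemical (0.64% DMSO final) from 6 to 120 hpf at 28C under foil. Deaths at 24 or 120 hpf were recorded as binary calls, analysed for increase over DMSO controls.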
# [8] = Tanguay_ZF_120hpf_YSE_legacy: (Legacy) Oregon State University Tanguay Lab 120 Hour Post-fertilization zebrafish Assay for Yolk Sac Edema (AID 2283634);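 for AC50: actives raise the incidence of yolk sac edema above the DMSO baseline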
# Method in brief: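 Single dechorionated embryos were held in sealed plates at 28C with test chemical (0.64% DMSO final) from 6 hpf until 120 hpf. Edema of the yolk sac was then recorded as a binary endpoint; non-mortality endpoints were skipped for dead embryos.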
# [9] = Tanguay_ZF_120hpf_AXIS_legacy: (Legacy) Oregon State University Tanguay Lab 120 Hour Post-fertilization zebrafish Assay for Body Axis Malformation (AID 2283635);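 for AC50: potency for an increased fraction of larvae scored with body axis malformation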
# Method in brief: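 Each dechorionated embryo was exposed alone from 6 hpf, with DMSO at 0.64% (vol/vol) and trimethyltin chloride 5 uM as positive control. Axis malformation was recorded at 120 hpf unless the embryo had died.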
# [10] = Tanguay_ZF_120hpf_EYE_legacy: (Legacy) Oregon State University Tanguay Lab 120 Hour Post-fertilization zebrafish Assay for Eye Malformation (AID 2283636);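 note: binary presence or absence of eye malformation scored by brightfield in 120 hpf larvae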
# Method in brief: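 5D wild-type embryos, pronase-dechorionated at 4 hpf; static exposure 6–120 hpf, 28C, dark; DMSO 0.64% final; 5uM trimethyltin chloride positive control. Binary eye-defect scoring at 120 hpf; dead embryos not scored.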
# [11] = Tanguay_ZF_120hpf_SNOU_legacy: (Legacy) Oregon State University Tanguay Lab 120 Hour Post-fertilization zebrafish Assay for Snout Malformation (AID 2283637)
# Method in brief: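 Binary brightfield scoring of snout malformation at 120 hpf. Dechorionated 5D wild-type embryos, one per well, static exposure from 6 hpf at 28C, sealed and dark; final DMSO 0.64% (vol/vol), DMSO as baseline; 5uM trimethyltin chloride positive control.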
# [12] = Tanguay_ZF_120hpf_JAW_legacy: (Legacy) Oregon State University Tanguay Lab 120 Hour Post-fertilization zebrafish Assay for Jaw Malformation (AID 2283638);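 for AC50: active means more embryos with jaw malformation than DMSO controls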
# Method in brief: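 Wild-type 5D embryos, chorion removed at 4 hpf, dosed singly from 6 hpf; 28C static, sealed, foil-covered, to 120 hpf. Endpoint: jaw defect yes/no (brightfield); mortality excludes scoring.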
# [13] = Tanguay_ZF_120hpf_OTIC_legacy: (Legacy) Oregon State University Tanguay Lab 120 Hour Post-fertilization zebrafish Assay for Otic Vesicle Malformation (AID 2283639)
# Method in brief: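 Wild-type zebrafish larvae, whole-embryo exposure from early stage to 120 hpf at 28C. Binary brightfield scoring of otic vesicle morphology, fitted in the positive direction against the DMSO baseline.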
# [14] = Tanguay_ZF_120hpf_PE_legacy: (Legacy) Oregon State University Tanguay Lab 120 Hour Post-fertilization zebrafish Assay for Pericardial Edema (AID 2283640);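 for AC50: potency for increased incidence of pericardial edema versus DMSO baseline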
# Method in brief: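 Zebrafish larvae are exposed from early development to 120 hpf at 28C, with 0.64% DMSO final. Each surviving larva receives a yes/no pericardial edema call by brightfield imaging, analysed relative to the DMSO baseline.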
# [15] = Tanguay_ZF_120hpf_SOMI_legacy: (Legacy) Oregon State University Tanguay Lab 120 Hour Post-fertilization zebrafish Assay for Somite Malformation (AID 2283647)
# Method in brief: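 Somitogenesis defects are recorded as binary calls in whole larvae at 120 hpf after continuous static chemical exposure starting at 6 hpf in dechorionated 5D embryos. DMSO serves as negative control and baseline.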
# [16] = Tanguay_ZF_120hpf_PFIN_legacy: (Legacy) Oregon State University Tanguay Lab 120 Hour Post-fertilization zebrafish Assay for Pectoral Fin Malformation (AID 2283648);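 note: each larva judged yes or no for fin defect by brightfield with dead larvae skipped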
# Method in brief: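 Binary pectoral fin malformation call at 120 hpf by brightfield microscopy; 5D wild-type zebrafish, chorion removed at 4 hpf, one embryo per well from 6 hpf, static exposure at 28C; DMSO (0.64% final) as baseline.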
# [17] = Tanguay_ZF_120hpf_CFIN_legacy: (Legacy) Oregon State University Tanguay Lab 120 Hour Post-fertilization zebrafish Assay for Caudal Fin Malformation (AID 2283649)
# Method in brief: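 Single dechorionated 5D wild-type embryos are dosed at 6 hpf (final DMSO 0.64%) and held statically at 28C. Caudal fin malformation is recorded as present or absent at 120 hpf under brightfield, excluding dead embryos.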
# [18] = Tanguay_ZF_120hpf_PIG_legacy: (Legacy) Oregon State University Tanguay Lab 120 Hour Post-fertilization zebrafish Assay for Pigmentation Malformation (AID 2283650);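 note: dechorionated Tropical 5D zebrafish embryos exposed singly from 6 to 120 hpf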
# Method in brief: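 Brightfield scoring of pigmentation malformation at 120 hpf, recorded as binary present/absent per larva. Exposure: dechorionated 5D wild-type embryos, one per well, static from 6 hpf at 28C, final DMSO 0.64% (vol/vol). Dead embryos not scored.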
# [19] = Tanguay_ZF_120hpf_CIRC_legacy: (Legacy) Oregon State University Tanguay Lab 120 Hour Post-fertilization zebrafish Assay for Circulatory Malformation (AID 2283651)
# Method in brief: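 Binary circulatory-malformation call at 120 hpf via brightfield imaging, relative to DMSO controls. Embryos (5D strain, chorion removed) received static, light-shielded exposure at 28C.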
# Cellular tumor antigen p53 (Homo sapiens), sequence (P04637 whole entry, looked up): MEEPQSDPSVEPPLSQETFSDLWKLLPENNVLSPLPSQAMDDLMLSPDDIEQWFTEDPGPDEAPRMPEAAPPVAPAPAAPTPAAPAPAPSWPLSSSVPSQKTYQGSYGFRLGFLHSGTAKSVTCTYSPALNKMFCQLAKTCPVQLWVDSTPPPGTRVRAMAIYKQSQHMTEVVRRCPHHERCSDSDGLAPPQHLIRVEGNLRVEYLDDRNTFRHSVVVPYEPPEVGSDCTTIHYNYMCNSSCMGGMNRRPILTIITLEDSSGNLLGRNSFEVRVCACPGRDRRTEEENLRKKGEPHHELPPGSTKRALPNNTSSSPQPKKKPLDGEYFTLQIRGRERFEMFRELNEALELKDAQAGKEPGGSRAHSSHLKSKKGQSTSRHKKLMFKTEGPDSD
structure (smiles),measurement,setting,value
O=S(=O)(O)C(F)(F)C(F)(F)C(F)(F)C(F)(F)C(F)(F)C(F)(F)C(F)(F)C(F)(F)F,AC50,[1],61.4 µM (active)
same,outcome,[1],inactive
same,outcome,[2],inactive
same,AC50,[3],64.6 µM (active) and 48.8 µM (active) and 59.3 µM (active)
same,outcome,[4],inactive
same,outcome,[5],inactive
same,AC50,[6],82.4 µM (active) and 82.8 µM (active)
same,outcome,[6],inactive
same,AC50,[7],426 nM (active) and 4.73 µM (active) and 20.8 µM (active)
same,outcome,[7],inactive
same,AC50,[8],19.8 µM (active) and 7.26 µM (active) and 41.3 µM (active)
same,outcome,[8],inactive
same,AC50,[9],25 µM (active) and 42.3 µM (active) and 42.2 µM (active)
same,outcome,[9],inactive
same,AC50,[10],37 µM (active)
same,outcome,[10],inactive
same,AC50,[11],25.1 µM (active) and 33.2 µM (active)
same,outcome,[11],inactive
same,AC50,[12],26.5 µM (active) and 43.5 µM (active)
same,outcome,[12],inactive
same,AC50,[13],47.5 µM (active)
same,outcome,[13],inactive
same,AC50,[14],14.5 µM (active) and 36.8 µM (active)
same,outcome,[14],inactive
same,AC50,[15],33.8 µM (active)
same,outcome,[15],inactive
same,AC50,[16],36 µM (active)
same,outcome,[16],inactive
same,AC50,[17],12.2 µM (active)
same,outcome,[17],inactive
same,AC50,[18],46.6 µM (active)
same,outcome,[18],inactive
same,AC50,[19],42.5 µM (active)
same,outcome,[19],inactive
O=C(Nc1ccccc1)Nc1cnns1,outcome,[1],inactive
same,outcome,[2],inactive
same,outcome,[3],inactive
same,outcome,[4],inactive
same,AC50,[6],52.9 µM (active)
same,outcome,[7],inactive
same,outcome,[8],inactive
same,outcome,[9],inactive
same,outcome,[10],inactive
same,outcome,[11],inactive
same,outcome,[12],inactive
same,outcome,[13],inactive
same,outcome,[14],inactive
same,outcome,[15],inactive
same,outcome,[16],inactive
same,outcome,[17],inactive
same,outcome,[18],inactive
same,outcome,[19],inactive
CCC(C)(NC(=O)c1cc(Cl)c(C)c(Cl)c1)C(=O)CCl (stereo not given),AC50,[1],76.4 µM (active)
same,AC50,[2],29.6 µM (active)
same,AC50,[3],60.3 µM (active)
same,AC50,[4],72.2 µM (active)
same,AC50,[5],74.7 µM (active)
same,AC50,[6],66.8 µM (active)
same,outcome,[7],inactive
same,AC50,[8],26.1 µM (active)
same,outcome,[9],inactive
same,AC50,[10],28.2 µM (active)
same,AC50,[11],25.4 µM (active)
same,outcome,[12],inactive
same,outcome,[13],inactive
same,outcome,[14],inactive
same,outcome,[16],inactive
same,outcome,[17],inactive
same,outcome,[19],inactive
O=C1c2ccccc2C(=O)N1SC(Cl)(Cl)Cl,outcome,[1],inactive
same,AC50,[2],6.49 µM (active) and 23.1 µM (active)
same,outcome,[3],inactive
same,AC50,[4],14.1 µM (active) and 12.9 µM (active)
same,AC50,[6],13.5 µM (active) and 22.1 µM (active)
same,outcome,[7],inactive
same,outcome,[8],inactive
same,outcome,[9],inactive
same,outcome,[10],inactive
same,outcome,[11],inactive
same,outcome,[12],inactive
same,outcome,[13],inactive
same,outcome,[14],inactive
same,outcome,[16],inactive
same,outcome,[17],inactive
same,outcome,[18],inactive
CC(C)(C)C(O)C(Oc1ccc(Cl)cc1)n1cncn1 (stereo not given),outcome,[1],inactive
same,outcome,[2],inactive
same,outcome,[3],inactive
same,outcome,[4],inactive
same,outcome,[5],inactive
same,outcome,[6],inactive
same,outcome,[7],inactive
same,AC50,[8],40.2 µM (active) and 31 µM (active) and 43.9 µM (active)
same,AC50,[9],40.7 µM (active) and 31.9 µM (active) and 48.1 µM (active)
same,AC50,[10],43.8 µM (active) and 32.4 µM (active) and 39.9 µM (active)
same,AC50,[11],33.7 µM (active) and 47.3 µM (active)
same,outcome,[11],inactive
same,AC50,[12],32 µM (active) and 51.8 µM (active)
same,outcome,[12],inactive
same,AC50,[13],46.2 µM (active) and 33 µM (active) and 45.3 µM (active)
same,AC50,[14],47.5 µM (active) and 32.6 µM (active) and 43.3 µM (active)
same,AC50,[15],46 µM (active)
same,outcome,[15],inactive
same,AC50,[16],47.2 µM (active) and 33.2 µM (active) and 39.7 µM (active)
same,AC50,[17],40.7 µM (active)
same,outcome,[17],inactive
same,AC50,[18],44.2 µM (active) and 47.8 µM (active)
same,outcome,[18],inactive
same,AC50,[19],40.6 µM (active)
same,outcome,[19],inactive
